For six compounds, AC50 and outcome results are on record in PubChem BioAssay (EPA / NIEHS).

Each structure is given as a SMILES string. Calls of active or inactive are those of the source. The calls were made as follows: active = hit-call score of the fitted dose curve at least 0.9, where 1 is the maximum; inactive = score below 0.9.

Conditions in all cases: mRNA level, 48 h; actives raise or lower the signal
Read-out in assay [1]: ABC Transporter (ABCB1), ABCB1 (gene 5243)
The experiment in a line: LTEA_HepaRG_ABCB1: Life Technologies and Expression Analysis (LTEA) Assay for ABC Transporter (ABCB1) using HepaRG (AID 2283460). The essentials:
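Human liver HepaRG line treated 48 h with up to 100 uM compound (eight half-log points, 0.5% DMSO); ABCB1 mRNA change fitted bidirectionally against DMSO controls.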

Read-out in assay [2]: growth arrest and DNA damage 45 (GADD45B), GADD45B (gene 4616)
The experiment in a line: LTEA_HepaRG_GADD45B: Life Technologies and Expression Analysis (LTEA) Assay for growth arrest and DNA damage 45 (GADD45B) using HepaRG (AID 2283461). The essentials:
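Transcript level quantified by Fluidigm TaqMan qRT-PCR with three housekeeping genes for normalization, analyzed for up- or down-regulation against 0.5% DMSO. HepaRG cultures dosed 48 h at eight half-log concentrations up to 100 uM, duplicates.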

Read-out in assay [3]: ABC Transporter (ABCC3), ABCC3 (gene 8714)
The experiment in a line: LTEA_HepaRG_ABCC3: Life Technologies and Expression Analysis (LTEA) Assay for ABC Transporter (ABCC3) using HepaRG (AID 2283462). The method in brief:
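Transcript level by TaqMan qRT-PCR, normalised to three housekeeping genes, fitted in both directions relative to vehicle. Chemicals tested in duplicate at eight half-log concentrations up to 100 uM for 48 h on HepaRG cells (0.5% DMSO).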

Read-out in assay [4]: ABC Transporter (ABCC2), ABCC2 (gene 1244)
The assay can be described thus: LTEA_HepaRG_ABCC2: Life Technologies and Expression Analysis (LTEA) Assay for ABC Transporter (ABCC2) using HepaRG (AID 2283464). The method in brief:
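Endpoint is ABCC2 transcript level from qRT-PCR, normalized to three housekeeping genes and fitted bidirectionally relative to DMSO. Human HepaRG cells received test chemical for 48 h at up to 100 uM (8 points, half-log steps, 0.5% DMSO), duplicate wells.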

Read-out in assay [5]: Broad substrate specificity ATP-binding cassette transporter ABCG2 (Homo sapiens) (UniProt Q9UNQ0)
The experiment in a line: LTEA_HepaRG_ABCG2: Life Technologies and Expression Analysis (LTEA) Assay for ABC Transporter (ABCG2) using HepaRG (AID 2283465). The essentials: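 Gene expression of ABCG2 in HepaRG liver cells is quantified by qRT-PCR following 48 h exposure across an eight-point series topping at 100 uM. Values come from bidirectional fitting relative to DMSO vehicle.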

Read-out in assay [6]: ATP-citrate lyase (ACLY), ACLY (gene 47)
The experiment in a line: LTEA_HepaRG_ACLY: Life Technologies and Expression Analysis (LTEA) Assay for ATP-citrate lyase (ACLY) using HepaRG (AID 2283466). The essentials: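 ACLY expression changes in human HepaRG liver cells are quantified by qRT-PCR after 48 h exposure to test chemicals (maximum 100 uM, half-log steps). Values are fitted in both directions relative to 0.5% DMSO vehicle.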

Read-out in assay [7]: Peroxisomal acyl-coenzyme A oxidase 1 (ACOX1) gene, ACOX1 (gene 51)
The experiment in a line: LTEA_HepaRG_ACOX1: Life Technologies and Expression Analysis (LTEA) Assay for Peroxisomal acyl-coenzyme A oxidase 1 (ACOX1) gene using HepaRG (AID 2283467). The essentials: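 Human HepaRG hepatic cultures, 48 h treatment with test chemicals up to 100 uM. ACOX1 expression read by qRT-PCR relative to 0.5% DMSO vehicle.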

Read-out in assay [8]: Alkaline Phosphatase, Placental (ALPP) gene, ALPP (gene 250)
The experiment in a line: LTEA_HepaRG_ALPP: Life Technologies and Expression Analysis (LTEA) Assay for Alkaline Phosphatase, Placental (ALPP) gene using HepaRG (AID 2283468).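 As to AC50: differentiated human HepaRG liver cells in serum-free induction medium.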 The essentials:
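ALPP transcript level, measured by qRT-PCR and normalized to three housekeeping genes (ACTB, GAPDH, POLR2A), after 48 h dosing of differentiated HepaRG in serum-free induction medium. Top concentration 100 uM with half-log dilutions (8 points, 0.5% DMSO, duplicates); bidirectional fitting relative to DMSO.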

Read-out in assay [9]: Bcl-2 (BAD) gene, BAD (gene 572)
The assay can be described thus: LTEA_HepaRG_BAD: Life Technologies and Expression Analysis (LTEA) Assay for Bcl-2 (BAD) gene using HepaRG (AID 2283469). The essentials:
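Activity values reflect up- or down-regulation of BAD mRNA in human HepaRG hepatic cells treated 48 h in serum-free medium, with eight-point half-log dosing capped at 100 uM and 0.5% DMSO vehicle.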

Read-out in assay [10]: Bcl-2 (BAX) gene, BAX (gene 581)
The assay can be described thus: LTEA_HepaRG_BAX: Life Technologies and Expression Analysis (LTEA) Assay for Bcl-2 (BAX) gene using HepaRG (AID 2283470). The method in brief: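 Gene expression measured by Fluidigm qRT-PCR with three housekeeping genes for normalisation. HepaRG cells, plated 48 h beforehand, treated 48 h at up to 100 uM (8-point, half-log) in 0.5% DMSO. Bidirectional fitting versus DMSO.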

Read-out in assay [11]: adenosine kinase (ADK) gene, ADK (gene 132)
The assay can be described thus: LTEA_HepaRG_ADK: Life Technologies and Expression Analysis (LTEA) Assay for adenosine kinase (ADK) gene using HepaRG (AID 2283471). The method in brief: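 ADK expression quantified by qRT-PCR, normalised to three housekeeping genes, after 48 h exposure of HepaRG cells to eight concentrations (top 100 uM, half-log steps, duplicate, 0.5% DMSO). Up- or down-regulation fitted relative to vehicle.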

Read-out in assay [12]: Alpha-fetoprotein (AFP) gene, AFP (gene 174)
The assay can be described thus: LTEA_HepaRG_AFP: Life Technologies and Expression Analysis (LTEA) Assay for Alpha-fetoprotein (AFP) gene using HepaRG (AID 2283472). The essentials:
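AFP transcript measured by TaqMan qRT-PCR with three housekeeping genes for normalization, after 48 h chemical treatment of HepaRG cells (top 100 uM, half-log steps, 0.5% DMSO). Gain or loss fitted against vehicle.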

Read-out in another assay: BCL2L11 (gene 10018)
The assay can be described thus: LTEA_HepaRG_BCL2L11: Life Technologies and Expression Analysis (LTEA) Assay for Bcl-2 (BCL2L11) gene using HepaRG (AID 2283473). The method in brief:
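BCL2L11 transcript levels are measured by Fluidigm qRT-PCR, normalized to three housekeeping genes. HepaRG cultures were plated 48 h, then treated 48 h with test chemical (top 100 uM, half-log, 0.5% DMSO vehicle); curves were fitted bidirectionally against DMSO.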

Read-out in assay [13]: Apolipoprotein A-V (APOA5) gene, APOA5 (gene 116519)
The experiment in a line: LTEA_HepaRG_APOA5: Life Technologies and Expression Analysis (LTEA) Assay for Apolipoprotein A-V (APOA5) gene using HepaRG (AID 2283474). The method in brief: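 APOA5 transcript levels were quantified by qRT-PCR, normalized to three housekeeping genes, after 48 h chemical treatment of HepaRG cells (8 points, 100 uM maximum, half-log steps, 0.5% DMSO). Curves fitted in both directions against vehicle.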

Read-out in assay [14]: Apoptosis regulator Bcl-2 (Homo sapiens) (UniProt P10415)
The experiment in a line: LTEA_HepaRG_BCL2: Life Technologies and Expression Analysis (LTEA) Assay for Bcl-2 gene using HepaRG (AID 2283475). The essentials:
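qRT-PCR of BCL2 transcript, normalized to three housekeeping genes (ACTB, GAPDH, POLR2A), after 48 h chemical exposure of HepaRG cells; concentrations top 100 uM with half-log dilutions, 0.5% DMSO vehicle, duplicates; changes up or down fitted relative to vehicle.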

Read-out in assay [15]: Bcl-2 (BID) gene, BID (gene 637)
The assay can be described thus: LTEA_HepaRG_BID: Life Technologies and Expression Analysis (LTEA) Assay for Bcl-2 (BID) gene using HepaRG (AID 2283476). The method in brief: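 Duplicate 48 h treatments of HepaRG cells in serum-free induction medium spanned 100 uM downward in half-log steps, 0.5% DMSO. Transcript change quantified by qRT-PCR against three housekeeping genes, fitted up or down versus DMSO.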

Read-out in a further assay: Caspase-3 (Homo sapiens) (UniProt P42574)
The assay can be described thus: LTEA_HepaRG_CASP3: Life Technologies and Expression Analysis (LTEA) Assay for cysteine-aspartic acid protease (CASP3) using HepaRG (AID 2283477). The method in brief: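 Expression of CASP3 was quantified by TaqMan qRT-PCR against three housekeeping genes (ACTB, GAPDH, POLR2A), bidirectionally versus 0.5% DMSO. HepaRG cultures received compounds in duplicate, top 100 uM with half-log steps, for 48 h in serum-free induction medium.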

Read-out in assay [16]: Cytochrome P450 (CYP24A1), CYP24A1 (gene 1591)
The experiment in a line: LTEA_HepaRG_CYP24A1: Life Technologies and Expression Analysis (LTEA) Assay for Cytochrome P450 (CYP24A1) using HepaRG (AID 2283478). The essentials:
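mRNA of CYP24A1 quantified by TaqMan qRT-PCR (ACTB/GAPDH/POLR2A normalization) after 48 h chemical exposure of HepaRG cells, top concentration 100 uM, half-log steps, 0.5% DMSO vehicle, duplicates. Curves fitted bidirectionally against DMSO baseline.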

Read-out in assay [17]: Cytochrome P450 (CYP1A2), CYP1A2 (gene 1544)
The experiment in a line: LTEA_HepaRG_CYP1A2: Life Technologies and Expression Analysis (LTEA) Assay for Cytochrome P450 (CYP1A2) using HepaRG (AID 2283479). The method in brief: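 CYP1A2 transcript measured by TaqMan qRT-PCR against three housekeeping genes after 48-hour chemical exposure of HepaRG cells. Eight-point half-log series topping at 100 uM in 0.5% DMSO, duplicates; gain or loss fitted relative to vehicle.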

Caspase-3 (Homo sapiens), sequence (P42574 whole entry, looked up): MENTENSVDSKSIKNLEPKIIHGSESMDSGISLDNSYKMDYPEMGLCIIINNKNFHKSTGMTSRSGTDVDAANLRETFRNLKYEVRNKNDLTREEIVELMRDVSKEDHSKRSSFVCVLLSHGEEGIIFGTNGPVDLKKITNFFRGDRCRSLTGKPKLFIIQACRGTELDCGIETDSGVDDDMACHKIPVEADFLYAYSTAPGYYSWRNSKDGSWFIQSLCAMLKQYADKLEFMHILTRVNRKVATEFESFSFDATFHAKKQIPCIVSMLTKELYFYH
Apoptosis regulator Bcl-2 (Homo sapiens), sequence (P10415 whole entry, looked up): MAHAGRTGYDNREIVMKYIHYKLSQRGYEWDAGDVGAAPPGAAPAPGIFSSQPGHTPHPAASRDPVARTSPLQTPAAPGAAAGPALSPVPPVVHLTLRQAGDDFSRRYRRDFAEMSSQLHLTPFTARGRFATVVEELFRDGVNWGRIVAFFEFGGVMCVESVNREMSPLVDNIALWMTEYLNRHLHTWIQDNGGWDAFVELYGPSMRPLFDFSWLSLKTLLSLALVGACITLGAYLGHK
Broad substrate specificity ATP-binding cassette transporter ABCG2 (Homo sapiens), sequence (Q9UNQ0 whole entry, looked up): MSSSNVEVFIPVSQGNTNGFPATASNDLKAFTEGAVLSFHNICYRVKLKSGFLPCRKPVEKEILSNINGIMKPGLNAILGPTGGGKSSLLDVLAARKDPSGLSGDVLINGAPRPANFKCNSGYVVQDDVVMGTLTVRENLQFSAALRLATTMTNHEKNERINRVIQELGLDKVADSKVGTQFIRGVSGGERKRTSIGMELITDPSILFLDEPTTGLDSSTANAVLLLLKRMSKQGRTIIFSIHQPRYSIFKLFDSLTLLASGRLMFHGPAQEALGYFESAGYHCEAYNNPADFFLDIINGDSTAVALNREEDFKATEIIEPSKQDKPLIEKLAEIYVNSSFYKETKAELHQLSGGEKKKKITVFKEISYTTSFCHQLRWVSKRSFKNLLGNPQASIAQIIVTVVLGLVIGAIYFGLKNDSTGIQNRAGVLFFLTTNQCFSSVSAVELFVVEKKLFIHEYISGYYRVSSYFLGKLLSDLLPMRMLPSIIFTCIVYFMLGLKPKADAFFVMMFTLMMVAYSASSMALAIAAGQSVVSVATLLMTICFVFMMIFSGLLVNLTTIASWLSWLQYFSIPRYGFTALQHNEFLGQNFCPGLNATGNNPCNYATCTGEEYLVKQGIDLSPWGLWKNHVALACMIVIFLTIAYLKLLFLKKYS

For the compound `CCCN(CCC)c1c([N+](=O)[O-])cc(C(C)C)cc1[N+](=O)[O-]`, the AC50 was 50 µM (active) in [1]; 0.246 µM (active) in assay [3]; 18.3 µM (active) in assay [4]; 18.1 µM (active) in assay [5]; 0.129 µM (active) in assay [6]; 50 µM (active) in assay [12]. Besides, the AC50 with BCL2L11 (gene 10018) is 0.106 µM (active); in [13], 0.123 µM (active); in assay [15] it was 0.119 µM (active); in assay [17], 27.3 µM (active). Also, the compound was classed as inactive in assay [2], in assay [7], in [8], in assay [9], in [10] and in [11]. Also, the compound was called inactive (in [14]; in the assay with Caspase-3 (Homo sapiens); in assay [16]).
As for `CCOP(=S)(Oc1ccc([N+](=O)[O-])cc1)c1ccccc1` (stereo unspecified), the half-maximal activity concentration (AC50) in assay [1] was 4.56 µM (active); in assay [4] it was 24 µM (active); in assay [5], 12.7 µM (active); in assay [8], 50 µM (active); in assay [12] it was 29.4 µM (active); in [17], 24.2 µM (active). For the same compound, the result in assay [2], in [3], in assay [6], in assay [7], in assay [9] and in assay [10] was inactive. In addition, the outcome (in [11]; with BCL2L11 (gene 10018); in assay [13]; in assay [14]; in [15]; with Caspase-3 (Homo sapiens)) was inactive. In addition, in assay [16], the compound was classed as inactive.
Consider `CCC1(c2ccccc2)C(=O)N=C(O)NC1=O` (stereo unspecified), for which the outcome in assay [1], in assay [2], in assay [3], in [4], in assay [5] and in assay [6] was inactive. For the same compound, the compound was classed as inactive in assay [7], in assay [8], in [9], in [10], in assay [11] and in assay [12]. Moreover, the compound was called inactive (with BCL2L11 (gene 10018); in assay [13]; in assay [14]; in assay [15]; with Caspase-3 (Homo sapiens); in assay [16]). Further, in assay [17], the outcome was inactive.
On to `O=C(O)C(Cl)Cl`, for which the outcome in assay [1], in assay [2], in assay [3], in assay [4], in [5] and in assay [6] was inactive. The call in [7], in [8], in [9], in [10], in assay [11] and in assay [12] was inactive. The result (with BCL2L11 (gene 10018); in [13]; in [14]; in [15]; with Caspase-3 (Homo sapiens); in assay [16]) was inactive. In addition, the outcome in assay [17] was inactive.
Take `Nc1ccc(Cl)cc1`: the compound was called inactive in assay [1], in assay [2], in [3], in assay [4], in assay [5] and in [6]. Besides, the result in assay [7], in assay [8], in [9], in assay [10], in assay [11] and in assay [12] was inactive. Besides, the compound was called inactive (in the assay with BCL2L11 (gene 10018); in assay [13]; in assay [14]; in [15]; with Caspase-3 (Homo sapiens); in assay [16]). For the same compound, the concentration at half-maximal activity (AC50) in assay [17] is 33.4 µM (active).
As to `CC(C)(C)c1ccc(O)cc1`, the compound was called inactive in assay [2], in assay [3], in assay [4], in assay [5], in assay [6] and in assay [7]. Besides, the compound was called inactive (in [8]; in [9]; in assay [10]; in assay [11]; in assay [12]; with BCL2L11 (gene 10018)). Besides, the result (in [13]; in [14]; in assay [15]; with Caspase-3 (Homo sapiens)) was inactive.
